Source: PubChem BioAssay (NCATS)
Where “and” joins values, the source holds several entries; their conditions need not be identical. Equal entries are not always repeated. Results filed as inconclusive are left out. Calls of active or inactive are those of the source. The call rests on the fitted dose curve; in most records, active means well fitted curve in the direction sought with a large enough effect; inconclusive means small, poorly fitted or top-dose-only effect, or another doubt; inactive means no such curve, though single readings can be large; an effect the other way counts as inactive or inconclusive.

Tests used:
MCC-13 = assay: qHTS assay to identify novel small-molecules to repurpose for Merkel cell carcinoma treatment (AID 1296009); conditions: MCC and control cell lines, CellTiter-Glo viability, 72 h; series mostly up to 46 µM; further: nearly all actives have a fitted effect of over 60% in size
Outline: (§1)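 qHTS format: cells treated with library compounds in DMSO across 8 (NPC) or 11 (MIPE) concentrations. Readout after 72 hr at 37 degree celsius was CellTiter-Glo luminescence.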

MCC-26 = assay: as above; conditions: MCC and control cell lines, CellTiter-Glo viability, 72 h; series mostly up to 46 µM
Outline: as §1

MKL-1 = assay: as above; conditions: MCC and control cell lines, CellTiter-Glo viability, 72 h; series mostly up to 46 µM
Outline: as §1

MKL-2 = assay: as above; conditions: MCC and control cell lines, CellTiter-Glo viability, 72 h; series mostly up to 46 µM
Outline: as §1

UISO = assay: as above; conditions: MCC and control cell lines, CellTiter-Glo viability, 72 h; series mostly up to 46 µM
Outline: as §1

WaGa = assay: as above; conditions: MCC and control cell lines, CellTiter-Glo viability, 72 h; series mostly up to 46 µM
Outline: as §1

C33A = assay: Primary qHTS to identify gynecologic anti-cancer compounds using libraries of approved drugs and bioactive compounds (AID 1345084); conditions: Gynecologic cancer cell panel viability, ATPlite luminescence, 48 h; series mostly up to 57.5 µM; further: nearly all actives have a fitted effect of over 55% in size
Outline: (§2)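 Cells, 1,000 per well, plated 16 h, then exposed 48 h at 37 C to compounds. Viability by ATPlite luminescence after 15 min at room temperature.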

CAOV3 = assay: as above; conditions: Gynecologic cancer cell panel viability, ATPlite luminescence, 48 h; series mostly up to 57.5 µM
Outline: as §2

CASKI = assay: as above; conditions: Gynecologic cancer cell panel viability, ATPlite luminescence, 48 h; series mostly up to 57.5 µM
Outline: as §2

Es-2 = assay: as above; conditions: Gynecologic cancer cell panel viability, ATPlite luminescence, 48 h; series mostly up to 57.5 µM
Outline: as §2

HeLa = assay: as above; conditions: Gynecologic cancer cell panel viability, ATPlite luminescence, 48 h; series mostly up to 57.5 µM
Outline: as §2

Hek293T = assay: as above; conditions: Gynecologic cancer cell panel viability, ATPlite luminescence, 48 h, control line for the selectivity index; series mostly up to 57.5 µM
Outline: as §2

JEG-3 = assay: as above; conditions: Gynecologic cancer cell panel viability, ATPlite luminescence, 48 h; series mostly up to 57.5 µM
Outline: as §2

OV90 = assay: as above; conditions: Gynecologic cancer cell panel viability, ATPlite luminescence, 48 h; series mostly up to 57.5 µM
Outline: as §2

PA-1 = assay: as above; conditions: Gynecologic cancer cell panel viability, ATPlite luminescence, 48 h; series mostly up to 57.5 µM
Outline: as §2

SKOV3 = assay: as above; conditions: Gynecologic cancer cell panel viability, ATPlite luminescence, 48 h; series mostly up to 57.5 µM
Outline: as §2

Tov-21-G = assay: as above; conditions: Gynecologic cancer cell panel viability, ATPlite luminescence, 48 h; series mostly up to 57.5 µM
Outline: as §2

Tov112D = assay: as above; conditions: Gynecologic cancer cell panel viability, ATPlite luminescence, 48 h; series mostly up to 57.5 µM
Outline: as §2

[1] = Drug repurposing screens with cells derived from glioblastoma tumor samples (AID 1345199); conditions: GBM patient neurospheres viability, ATP luminescence, 48 h; further: nearly all actives have a fitted effect of over 40% in size
Outline: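 Four patient lines of CD133+ GBM neurospheres were screened at several concentrations; hits were retested in those lines plus three slower-growing GBM lines, using 48-hour treatment and ATP-based viability.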

NIH3T3 = assay: qHTS assay to identify novel small-molecules to repurpose for Merkel cell carcinoma treatment (AID 1296009); conditions: MCC and control cell lines, CellTiter-Glo viability, 72 h; at 44.8 µM (top of the series) unless noted; further: nearly all actives have a fitted effect of over 60% in size
Outline: as §1

[2] = at 45.9 µM (top of the series), tumour line B
[3] = at 45.9 µM (top of the series), tumour line D
[4] = at 46.1 µM (top of the series), tumour line C
[5] = at 46 µM (top of the series), tumour line A
[6] = at 20 µM (top of the series), tumour line C
[7] = at 21.2 µM (top of the series), tumour line B
[8] = at 21.2 µM (top of the series), tumour line D
On the % scale 0 is the no-effect control and ±100 the full control effect.

CCCCCN(CCCCC)C(=O)C(CCC(=O)O)NC(=O)c1ccc(Cl)c(Cl)c1 (stereo not drawn)
inactive: Potency (MCC-13) | Potency (MCC-26) | Potency (MKL-1) | Potency (MKL-2) | Potency (UISO) | Potency (WaGa) | Potency (C33A) | Potency (CAOV3) | Potency (CASKI) | Potency (Es-2) | Potency (HeLa) | Potency (Hek293T) | Potency (JEG-3) | Potency (OV90) | Potency (PA-1) | Potency (SKOV3) | Potency (Tov-21-G) | Potency (Tov112D) | activity, negative = cell killing [1, 2] -4.86% | activity, negative = cell killing [1, 3] -12.8% | activity, negative = cell killing [1, 4] -26.2%

COCCc1ccc(OCC(O)CNC(C)C)cc1 (stereo not drawn)
inactive: Potency (MCC-13) | Potency (MCC-26) | Potency (MKL-1) | Potency (MKL-2) | outcome (NIH3T3) | Potency (UISO) | Potency (WaGa) | Potency (C33A) | Potency (CAOV3) | Potency (CASKI) | Potency (Es-2) | Potency (HeLa) | Potency (Hek293T) | Potency (JEG-3) | Potency (OV90) | Potency (PA-1) | Potency (SKOV3) | Potency (Tov-21-G) | Potency (Tov112D) | activity, negative = cell killing [1, 2] -10.1% and -7.19% and -6.43% | activity, negative = cell killing [1, 3] 1.85% and 20.6% and -26.1% | activity, negative = cell killing [1, 5] -33.9% | activity, negative = cell killing [1, 4] -0.129% and -0.523%

C[C@@H](O)[C@H]1C(=O)N2C(C(=O)O)=C(SCCN=CN)C[C@H]12
inactive: Potency (MCC-13) | Potency (MCC-26) | Potency (MKL-1) | Potency (MKL-2) | Potency (UISO) | Potency (WaGa) | Potency (C33A) | Potency (CAOV3) | Potency (CASKI) | Potency (Es-2) | Potency (HeLa) | Potency (Hek293T) | Potency (JEG-3) | Potency (OV90) | Potency (PA-1) | Potency (SKOV3) | Potency (Tov-21-G) | Potency (Tov112D) | activity, negative = cell killing [1, 6] -11.4% | activity, negative = cell killing [1, 7] -16.2% | activity, negative = cell killing [1, 8] -8.7% | activity, negative = cell killing ([1]; at 21.3 µM (top of the series), tumour line A) -14.5%

CN(C)CCOC(=O)COc1ccc(Cl)cc1
inactive: Potency (MCC-13) | Potency (MCC-26) | Potency (MKL-1) | Potency (MKL-2) | Potency (UISO) | Potency (WaGa) | Potency (C33A) | Potency (CAOV3) | Potency (CASKI) | Potency (Es-2) | Potency (HeLa) | Potency (Hek293T) | Potency (JEG-3) | Potency (OV90) | Potency (PA-1) | Potency (Tov-21-G) | Potency (Tov112D) | activity, negative = cell killing [1, 6] -19.3% | activity, negative = cell killing [1, 7] -11.3% | activity, negative = cell killing [1, 8] -14.6%

NC(Cc1ccc(Cl)cc1)C(=O)O (stereo not drawn)
inactive: activity change, negative = cytotoxicity (MCC-13) 20.3% [at 0.597 µM] | activity change, negative = cytotoxicity (MCC-26) 17.1% [at 0.597 µM] | activity change, negative = cytotoxicity (MKL-1) 8.15% [at 0.597 µM] | activity change, negative = cytotoxicity (MKL-2) 20% [at 0.597 µM] | activity change, negative = cytotoxicity (UISO) 36.5% [at 0.597 µM] | activity change, negative = cytotoxicity (WaGa) 12.8% [at 0.597 µM] | activity change, negative = cytotoxicity (C33A) 13.6% [at 0.462 µM] | activity change, negative = cytotoxicity (CAOV3) 0.059% [at 0.462 µM] | activity change, negative = cytotoxicity (CASKI) 7.36% [at 0.462 µM] | activity change, negative = cytotoxicity (Es-2) 1.05% [at 0.462 µM] | activity change, negative = cytotoxicity (HeLa) 14.4% [at 0.462 µM] | activity change, negative = cytotoxicity (Hek293T) 0.47% [at 0.462 µM] | activity change, negative = cytotoxicity (JEG-3) 1.83% [at 0.462 µM] | activity change, negative = cytotoxicity (OV90) -16.1% [at 0.462 µM] | activity change, negative = cytotoxicity (PA-1) -4.76% [at 0.462 µM] | activity change, negative = cytotoxicity (SKOV3) 0.0141% [at 0.462 µM] | activity change, negative = cytotoxicity (Tov-21-G) 11.9% [at 0.462 µM] | activity change, negative = cytotoxicity (Tov112D) 2.14% [at 0.462 µM] | activity, negative = cell killing [1, 2] -4.29% | activity, negative = cell killing [1, 3] -0.449% | activity, negative = cell killing [1, 5] -31.7% | activity, negative = cell killing [1, 4] 0.887%
